Reference: PubChem BioAssay (NCATS)
Several values for one entry are separate records, joined by “and”; a condition that tells them apart may be missing. Identical values can stand only once. Results filed as inconclusive are left out. Activity calls are given as the source filed them. Unless noted, calls follow the shape of the dose curve; as a rule, active = well fitted curve in the direction sought with a large enough effect; inconclusive = small, poorly fitted or top-dose-only effect, or another doubt; inactive = no such curve, though single readings can be large; an effect the other way counts as inactive or inconclusive.

How the values were obtained:
[1] = Cell Viability - HepG2 (AID 433; calls by dose curve;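 also: potency is read from the fitted curve at half-maximal effect; potency for ATP loss meaning cytotoxicity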); details: qHTS
Outline: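 Cytotoxicity is scored as loss of intracellular ATP in HepG2 cells exposed to compounds for 40 h. Concentration-response curves, normalized to DMSO and 100 uM tamoxifen, give AC50 values.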

[2] = Cell Viability - HUV-EC-C (AID 542); also: nearly all actives have a fitted effect of over 35% in size; also: potency is read from the fitted curve at half-maximal effect; as to activity change, negative = cytotoxicity: % is scaled to controls: 0 for no effect and ±100 for the full control effect
Outline: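 HUV-EC-C normal human vascular endothelial cells, 1000 cells/well, pre-incubated 5 hr at 37 °C, then exposed to compounds for 40 hr at 37 °C in complete medium. Viability measured as intracellular ATP by CellTiter-Glo luminescence; AC50 from Hill fits.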

[3] = Cell Viability - Renal Proximal Tubule (AID 545); details: renal proximal tubule cells viability, at 91.7 µM (top of the series);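 also: 0% = DMSO only and -100% = 100 µM tamoxifen; nearly all actives have a fitted effect of over 40% in size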
Outline: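 Cytotoxicity is scored as a concentration-dependent drop in cellular ATP in primary rat renal proximal tubule cells exposed for 40 hr. AC50 derives from Hill modelling.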

[4] = Cellular Toxicity (caspase-3) HUV-EC-C (AID 656);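 also: 0% = DMSO basal and 100% = 100 µM tamoxifen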
Outline: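 Read-out: luminescence proportional to caspase 3/7 activity, measured 20 min after adding Caspase-Glo 3/7 reagent. Cells (HUV-EC-C) had received compound for 16 hr at 37°C. Increases relative to DMSO and 100 uM tamoxifen gave concentration-response AC50 values.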

[5] = Cellular Toxicity (caspase-3) BJ (AID 658)
Outline: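 Luminescent aminoluciferin-substrate cleavage reports caspase 3/7 activity in normal human BJ fibroblasts after 16 hr compound exposure at 37 °C. Normalized to DMSO (basal) and 10 uM staurosporine (100%); AC50 from Hill fit of concentration-response.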

[6] = Cellular Toxicity (caspase-3) MRC-5 (AID 659)
Outline: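 Luminescence from caspase-cleaved aminoluciferin substrate (Caspase-Glo 3/7, 1 hr RT) reports caspase 3/7 activity in MRC-5 lung fibroblasts after 16 hr compound exposure. Normalized to DMSO basal and 10 uM staurosporine as 100%; AC50 from Hill fits.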

[7] = Cellular Toxicity (caspase-3) Mesangial (AID 660);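 also: cells exposed to compound for 16 h before the caspase read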
Outline: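 Human renal glomerular mesangial cells (1000/well) were treated with compounds for 16 h at 37 °C in complete medium, then caspase 3/7 activity was read by Caspase-Glo luminescence. Data were normalized to DMSO and 100 uM tamoxifen; AC50 from Hill fits.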

[8] = Cellular Toxicity (caspase-3) H-4-II-E (AID 663);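 also: cells exposed to compound for 16 hr before readout; 0% = DMSO basal and 100% = 100 µM tamoxifen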
Outline: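 Luminescence from caspase-cleaved aminoluciferin substrate, read 20 min after reagent addition, reports caspase 3/7 activation in rat H-4-II-E cells after 16 hr compound exposure. Normalized to DMSO (basal) and 100 uM tamoxifen (100%); AC50 from Hill fits.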

[9] = Cellular Toxicity (caspase-3) N2a (AID 665); details: N2a cells, luminescence, normalized: DMSO 0%, 10 µM staurosporine 100%; at 92.2 µM (top of the series);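 also: compound exposure lasted 16 h at 37 °C before readout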
Outline: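 Mouse N2a neuroblastoma cells (1500/well) were treated with compounds for 16 h at 37 °C, then caspase-3/7 activity was read by Caspase-Glo luminescence after 1 h at room temperature. Data were normalized to DMSO and 10 uM staurosporine; AC50 from Hill fits.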

[10] = qHTS Assay for Identification of Small Molecule Inducers of Hypoxia Response (AID 2120; active = well fitted curve in the direction sought with a large enough effect in the signal ratio, with a control signal flat, not every such curve was filed as active; the % refers to the signal ratio; also: 0% is about no effect)
Outline: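 HRE-beta-lactamase reporter in CellSensor HRE-bla ME-180 cells, 2500 cells/well in Opti-MEM with 0.5% dialyzed FBS; compounds tested as titration series, 17 h at 37 degrees C. CCF4 substrate 2.5 h at room temperature; AC50 from 460/530 nm ratio.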

[11] = qHTS assay for small molecule agonists of the antioxidant response element (ARE) signaling pathway measured by Nrf2-dependant transcriptional activity - cell viability counter screen (AID 720653; active = well fitted curve in the direction sought with a large enough effect in the repeat runs; an effect the other way counts as inactive or inconclusive; also: % is scaled to controls: 0 for no effect and ±100 for the full control effect); details: ARE-bla HepG2 viability, CellTiter-Glo ATP luminescence, 16 h; stronger effect = lower value
Outline: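 ARE-bla HepG2 cells (2,000/well) rested 5 hrs at 37C/5% CO2, then exposed to compounds in DMSO for 16 hrs. Viability was read in the same wells as intracellular ATP by luminescence, 30 min at room temperature after reagent addition.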

[12] = qHTS assay for cell viability of HEK293 cells (AID 743288); details: ATP luminescence (CellTiter-Glo), 18 h; max response: stronger effect = lower value; also: % is scaled to controls: 0 for no effect and ±100 for the full control effect; nearly all actives have a fitted effect of over 50% in size
Outline: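 The Tox21 protocol used parental HEK293 cells treated for 18 h at 37 C with compounds delivered by pintool; ATP-coupled luminescence after 30 min at room temperature gave viability.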

[13] = qHTS for differential inhibitors of proliferation of Plasmodium falciparum line HB3 (AID 1886); details: Potency: Plasmodium falciparum HB3 proliferation inhibition;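 also: parasites grown with compound for 72 h before SYBR Green readout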; also: potency is read from the fitted curve at half-maximal effect
[14] = Validation screen for inhibitors of Lassa infection (AID 463096; calls by dose curve; also: % is scaled to controls: 0 for no effect and ±100 for the full control effect)
[15] = Quantitative high throughput screen for delayed death inhibitors of the malarial parasite plastid, 96 hour incubation (AID 488745); also: nearly all actives have a fitted effect of over 70% in size; also: potency is read from the fitted curve at half-maximal effect
Outline: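 P. falciparum carrying an integrated firefly luciferase reporter, grown in erythrocytes (2% hematocrit, 0.1% parasitemia final) in RPMI 1640/0.5% Albumax, was exposed to compound for 96 h (two generations) at 37 C, 5% CO2. Luminescence decrease indicated growth inhibition.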

[16] = target: M-phase phosphoprotein 8 (Homo sapiens) (UniProt Q99549); experiment: qHTS Validation Assay for Inhibitors for MPP8 Chromodomain Interactions with Methylated Histone Tails (AID 488949); also: nearly all actives have a fitted effect of over 55% in size; also: potency is read from the fitted curve at half-maximal effect
M-phase phosphoprotein 8 (Homo sapiens), sequence (Q99549 whole entry, looked up): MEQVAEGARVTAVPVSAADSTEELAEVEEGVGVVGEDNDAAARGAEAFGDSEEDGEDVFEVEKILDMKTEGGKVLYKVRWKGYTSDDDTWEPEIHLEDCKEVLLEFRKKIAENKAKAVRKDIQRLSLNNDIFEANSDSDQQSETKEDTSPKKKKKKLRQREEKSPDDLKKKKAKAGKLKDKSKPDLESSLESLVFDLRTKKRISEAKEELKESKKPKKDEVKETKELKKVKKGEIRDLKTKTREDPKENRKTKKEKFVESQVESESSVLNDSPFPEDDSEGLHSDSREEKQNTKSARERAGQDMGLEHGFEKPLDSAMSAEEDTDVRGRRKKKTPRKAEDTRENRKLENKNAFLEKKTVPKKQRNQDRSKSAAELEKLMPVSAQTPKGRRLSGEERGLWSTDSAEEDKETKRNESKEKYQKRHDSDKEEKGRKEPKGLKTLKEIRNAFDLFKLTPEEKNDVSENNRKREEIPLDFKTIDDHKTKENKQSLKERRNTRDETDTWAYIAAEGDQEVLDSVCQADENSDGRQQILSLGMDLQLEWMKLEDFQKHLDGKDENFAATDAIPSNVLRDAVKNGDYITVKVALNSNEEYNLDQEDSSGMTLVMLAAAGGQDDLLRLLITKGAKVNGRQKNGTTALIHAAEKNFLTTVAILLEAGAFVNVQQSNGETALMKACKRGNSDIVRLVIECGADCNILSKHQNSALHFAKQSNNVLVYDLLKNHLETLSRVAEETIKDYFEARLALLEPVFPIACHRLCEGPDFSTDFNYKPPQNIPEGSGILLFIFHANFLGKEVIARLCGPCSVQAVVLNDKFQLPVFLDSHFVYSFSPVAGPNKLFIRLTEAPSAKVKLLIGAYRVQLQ
Outline: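 Disruption of the preformed MPP8–trimethyl-H3K9 peptide complex (both 50 nM, 30 min, RT) is measured after 30 min compound exposure, using AlphaScreen proximity beads; aurintricarboxylic acid titration serves as plate control.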

[17] = target: Thyrotropin receptor (Homo sapiens) (UniProt P16473); experiment: qHTS Assay for Antagonists of the Thyroid Stimulating Hormone Receptor (AID 488980); also: 0% is about no effect
Thyrotropin receptor (Homo sapiens), sequence (P16473 whole entry, looked up): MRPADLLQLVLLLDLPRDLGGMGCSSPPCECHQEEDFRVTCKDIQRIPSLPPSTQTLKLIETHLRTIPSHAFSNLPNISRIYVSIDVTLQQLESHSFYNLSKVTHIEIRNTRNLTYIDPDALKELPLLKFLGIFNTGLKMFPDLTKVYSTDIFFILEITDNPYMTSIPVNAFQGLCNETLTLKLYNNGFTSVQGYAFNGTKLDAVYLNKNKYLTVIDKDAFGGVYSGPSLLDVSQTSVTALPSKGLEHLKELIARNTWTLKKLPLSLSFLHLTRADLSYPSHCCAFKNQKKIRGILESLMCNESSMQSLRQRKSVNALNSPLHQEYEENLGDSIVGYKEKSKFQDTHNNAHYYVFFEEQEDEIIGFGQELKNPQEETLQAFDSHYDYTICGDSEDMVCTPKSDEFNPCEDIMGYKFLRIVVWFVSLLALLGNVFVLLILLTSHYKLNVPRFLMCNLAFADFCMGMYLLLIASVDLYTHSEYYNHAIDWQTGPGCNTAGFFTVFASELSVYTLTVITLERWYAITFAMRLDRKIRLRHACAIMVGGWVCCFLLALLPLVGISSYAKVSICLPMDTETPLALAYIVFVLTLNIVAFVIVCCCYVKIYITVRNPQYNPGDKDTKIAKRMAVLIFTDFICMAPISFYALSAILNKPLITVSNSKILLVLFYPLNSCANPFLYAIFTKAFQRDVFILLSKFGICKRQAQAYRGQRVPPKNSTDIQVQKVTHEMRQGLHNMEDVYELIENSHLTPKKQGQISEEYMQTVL
Outline: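 Cells expressing human TSHR (HEK293) are dispensed in HBSS/HEPES containing 70 uM RO 20-1724, compound is added, then TSH at EC80 (4 nM final). Antibody in lysis buffer follows, 30 minutes at room temperature before HTRF detection.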

[18] = target: Thyrotropin-releasing hormone receptor (Homo sapiens) (UniProt P34981); experiment: qHTS for Small Molecule Agonists and Allosteric Enhancers of Human TRH Receptor: Validation Screen for Agonists (AID 493127;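 active = calcium activation more than 3 SD above the typical response in the agonist read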;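 also: intracellular calcium rise by fluo-8 fluorescence before TRH EC20 addition; 0% is about no effect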); details: TRH receptor agonist cell assay; at 2 µM; stronger effect = higher value
Thyrotropin-releasing hormone receptor (Homo sapiens), sequence (P34981 whole entry, looked up): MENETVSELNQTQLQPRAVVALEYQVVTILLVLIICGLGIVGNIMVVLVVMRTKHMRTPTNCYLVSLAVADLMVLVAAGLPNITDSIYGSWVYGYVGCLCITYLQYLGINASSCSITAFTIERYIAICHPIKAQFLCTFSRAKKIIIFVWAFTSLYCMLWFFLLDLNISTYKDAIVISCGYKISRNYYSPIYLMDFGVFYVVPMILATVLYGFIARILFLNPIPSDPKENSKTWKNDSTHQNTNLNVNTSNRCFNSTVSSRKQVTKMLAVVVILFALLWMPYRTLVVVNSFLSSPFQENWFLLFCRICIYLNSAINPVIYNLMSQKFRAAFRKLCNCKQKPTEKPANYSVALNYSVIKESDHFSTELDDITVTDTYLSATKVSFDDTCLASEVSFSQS
Outline: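 TRHR-expressing cells were plated overnight in serum-containing medium, then loaded with fluo-8 calcium dye at room temperature for 30 min–1.5 h. After a 10 s baseline, compound was pin-transferred and calcium fluorescence (ex 480/em 530) read kinetically for agonist response.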

[19] = target: Galactokinase (Homo sapiens) (UniProt P51570); experiment: qHTS Validation Assay for Inhibitors of Human Galactokinase (GALK) (AID 493189); also: 0% is about no effect
Galactokinase (Homo sapiens), sequence (P51570 whole entry, looked up): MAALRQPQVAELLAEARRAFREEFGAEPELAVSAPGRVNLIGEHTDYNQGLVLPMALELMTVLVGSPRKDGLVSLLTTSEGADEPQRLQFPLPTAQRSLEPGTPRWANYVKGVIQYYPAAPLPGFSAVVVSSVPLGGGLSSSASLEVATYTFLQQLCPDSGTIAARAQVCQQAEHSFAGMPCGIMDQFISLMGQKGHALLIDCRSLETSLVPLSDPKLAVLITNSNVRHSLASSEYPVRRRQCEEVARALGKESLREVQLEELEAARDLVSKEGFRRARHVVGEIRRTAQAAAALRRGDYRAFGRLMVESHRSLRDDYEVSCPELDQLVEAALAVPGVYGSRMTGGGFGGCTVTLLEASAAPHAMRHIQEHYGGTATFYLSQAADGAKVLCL
Outline: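 Compounds were pin-transferred into ATP buffer, then GALK-galactose mix was added (final 5 nM enzyme, 100 uM galactose, 35 uM ATP). After 1 h at room temperature, remaining ATP was measured luminescently.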

[20] = Validation screen for small molecules that induce DNA re-replication in SW480 colon adenocarcinoma cells (AID 504364); also: 0% is about no effect
Outline: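 SW480 cells seeded at 250 per well were exposed to compound or DMSO for 48 hr at 37 C, 5% CO2, then stained with Hoechst for 40 min. DNA content per nucleus was imaged (405 nm ex, 500-530 nm em).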

[21] = primary cells of rat origin unless noted

O=C(O)COc1ccc(Cl)cc1Cl
inactive: Potency [1] > 92 µM | Potency [2] | activity change, negative = cytotoxicity [3] -12.8% | activity change, negative = cytotoxicity ([3]; primary cells of rat origin) -15.7% | outcome [4] | outcome [5] | outcome [6] | outcome [7] | outcome [8] | caspase-3 activation [9] -2.05% and -1.8% | outcome [10] | max response [11] -0.488% [middle of 4 runs] | max response [12] 0.426% [middle of 4 runs]

CCCN(CCC)C(=O)Cc1c(-c2ccc(Cl)cc2)nc2c(Cl)cc(Cl)cn12
inactive: Potency [13] | Potency [14] | Potency [15] | Potency [16] | outcome [17] | activation [18] -11.1% | outcome [19] | outcome [20]

C=CCc1ccc(OC)cc1
inactive: Potency [1] > 92 µM | Potency [2] | activity change, negative = cytotoxicity [3, 21] -9.51% [at 91.7 µM] | outcome [4] | outcome [5] | outcome [6] | outcome [7] | outcome [8] | caspase-3 activation [9] 0.258% | outcome [10] | max response [11] 2.85% | max response [12] 2.04%

CCOCN(C(=O)CCl)c1c(C)cccc1CC
inactive: outcome [4] | outcome [5] | outcome [6] | outcome [7] | outcome [8] | caspase-3 activation [9] -0.109% | outcome [10] | max response [11] -15.8% and -13.8% | max response [12] -18.2% and -18.7%
active: Potency [2] 25.1 µM | activity change, negative = cytotoxicity [3, 21] -103%

ClC(Cl)=C(c1ccc(Cl)cc1)c1ccc(Cl)cc1
inactive: Potency [1] > 92 µM | Potency [2] | activity change, negative = cytotoxicity [3, 21] -4.32% [at 91.7 µM] and -7.69% [at 91.7 µM] | outcome [4] | outcome [5] | outcome [6] | outcome [7] | outcome [8] | caspase-3 activation [9] 2.33% and 2.48% | outcome [10] | max response [11] 6.47% and -9.67% and -6.97% | max response [12] -14.7% and -6.72% and -17.4%

COP(=S)(OC)Oc1ccc([N+](=O)[O-])cc1
inactive: Potency [1] > 92 µM | Potency [2] | activity change, negative = cytotoxicity [3, 21] -3.77% [at 91.7 µM] | outcome [4] | outcome [5] | outcome [6] | outcome [7] | outcome [8] | caspase-3 activation [9] -2.62% | outcome [10] | max response [11] 0.527% and -8.08% | max response [12] -1.38% and -0.0798%

ClC1=C(Cl)C2(Cl)C3C(Cl)C=CC3C1(Cl)C2(Cl)Cl (stereo unspecified)
inactive: Potency [1] > 92 µM | Potency [2] | activity change, negative = cytotoxicity [3, 21] -2.85% | outcome [4] | outcome [5] | outcome [6] | outcome [7] | outcome [8] | caspase-3 activation [9] -3.13% | outcome [10] | max response [11] -10.5% | max response [12] -13.7%

CN1CCC23CCCC[C@H]2C1Cc1ccc(O)cc13 (stereo partly specified)
inactive: Potency [13] | Potency [14] | Potency [15] | Potency [16] | outcome [17] | activation [18] 0.625% | outcome [19] | outcome [20]

CCc1cccc(CC)c1N(COC)C(=O)CCl
inactive: Potency [1] > 92 µM | outcome [4] | outcome [5] | outcome [6] | outcome [7] | outcome [8] | caspase-3 activation [9] 4.56% | outcome [10] | max response [11] 6.28% and -3.56% | max response [12] -15.4% and -21.3%
active: Potency [2] 50.1 µM

CCC(CO)NC(=O)[C@@H]1C=C2c3cccc4[nH]cc(c34)C[C@H]2N(C)C1 (stereo partly specified)
inactive: Potency [14] | Potency [16] | outcome [17] | activation [18] -2.81% | outcome [19] | outcome [20]
active: Potency [13] 10 µM

CC1Cc2cc3c(cc2C(c2ccc(N)cc2)=NN1)OCO3 (stereo unspecified)
inactive: Potency [14] | Potency [15] | outcome [17] | activation [18] 0.188% | outcome [19] | outcome [20]
active: Potency [16] 56.2 µM

ClC1=C(Cl)C2(Cl)C3C4CC(C5OC45)C3C1(Cl)C2(Cl)Cl (stereo unspecified)
inactive: Potency [1] > 92 µM | Potency [2] | activity change, negative = cytotoxicity [3, 21] -5.71% [at 91.7 µM] | outcome [4] | outcome [5] | outcome [6] | outcome [7] | outcome [8] | caspase-3 activation [9] -1.24% | outcome [10] | max response [11] -3.29% | max response [12] -18.3%

C/C=C/c1ccc2c(c1)OCO2
inactive: Potency [1] > 92 µM | Potency [2] | activity change, negative = cytotoxicity [3, 21] -9.95% [at 91.7 µM] | outcome [4] | outcome [5] | outcome [6] | outcome [7] | outcome [8] | caspase-3 activation [9] 0.0142% | outcome [10] | max response [11] -6.6% | max response [12] -1.69%

CCN(CC)C(=O)N[C@@H]1C[C@@H]2c3cccc4[nH]cc(c34)C[C@H]2N(C)C1
active: Potency [13] 0.891 µM | Potency [15] 1.17 µM
inactive: Potency [14] | outcome [17] | activation [18] -2.62% | outcome [19] | outcome [20]

CNC(=O)O/N=C/C(C)(C)SC
inactive: Potency [1] > 92 µM | Potency [2] | activity change, negative = cytotoxicity [3, 21] -3.02% [at 91.7 µM] | outcome [4] | outcome [5] | outcome [6] | outcome [7] | outcome [8] | caspase-3 activation [9] -2.85% | outcome [10] | max response [11] 2.17% and 5.56% | max response [12] -1.1% and -12.4% and -2.16%
